Where “and” joins values, the source holds several entries; their conditions need not be identical. Equal values may be shown once. Out of some 16,000 compounds screened, about 5,700 (36%) were called active. Not shown: some 24% with an inconclusive outcome. Calls follow the shape of the dose curve; as a rule, active = well fitted curve in the direction sought with a large enough effect; inconclusive = small, poorly fitted or top-dose-only effect, or effect the other way; inactive = no such curve, though single readings can be large or run the other way. The list shows a part of the results.
% is scaled to controls: 0 for no effect and ±100 for the full control effect.

Cytochrome P450 1A2 (Homo sapiens), sequence (P05177 whole entry, looked up): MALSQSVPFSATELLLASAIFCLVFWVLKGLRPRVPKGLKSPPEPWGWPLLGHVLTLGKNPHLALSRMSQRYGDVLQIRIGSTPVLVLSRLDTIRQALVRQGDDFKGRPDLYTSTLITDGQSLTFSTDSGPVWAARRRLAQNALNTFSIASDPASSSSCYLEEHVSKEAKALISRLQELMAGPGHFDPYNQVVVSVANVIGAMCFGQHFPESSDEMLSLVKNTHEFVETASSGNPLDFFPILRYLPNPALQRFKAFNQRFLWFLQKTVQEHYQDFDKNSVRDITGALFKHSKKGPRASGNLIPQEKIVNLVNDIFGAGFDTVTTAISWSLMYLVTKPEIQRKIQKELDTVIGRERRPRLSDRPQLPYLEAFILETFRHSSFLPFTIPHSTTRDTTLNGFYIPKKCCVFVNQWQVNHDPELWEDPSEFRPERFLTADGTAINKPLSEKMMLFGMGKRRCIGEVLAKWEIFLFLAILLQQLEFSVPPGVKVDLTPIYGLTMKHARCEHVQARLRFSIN

The experiment addresses Cytochrome P450 1A2 (Homo sapiens) (UniProt P05177). The experiment in a line: Cytochrome panel assay with activity outcomes. Conditions: recombinant CYP, pro-luciferin dealkylation, luminescence, p450-cyp1a2; series mostly up to 57.1 µM; activity, negative = inhibition: at the top concentration.
With `CCOc1ccc(/C=C/C(=O)Nc2ccc(OC)cc2[N+](=O)[O-])cc1`, the “activity, negative = inhibition” value was -27.7% (inactive).
With `CCOC(=O)Cn1c(CN(Cc2ccccc2)Cc2ccccc2)nc2c1c(=O)[nH]c(=O)n2C`, the “activity, negative = inhibition” value was -22.4% (inactive).
On the same count and under the same terms, for `COc1ccc(CCN=CC2=C(O)CC(C)(C)CC2=O)cc1` the value was -18.3% (inactive).
In the case of `COc1ccc(O)c(/C=N/NC(=O)c2ccc(OCc3cccc(Br)c3)cc2)c1`, the AC50 is 11.2 µM (active).
Still for that read-out and setting: for `CSc1nc(C2CC2)cc(-c2cccs2)c1C#N` the value was 0.316 µM (active).
Turning to `Nc1ccccc1C#Cc1ccccc1`, the AC50 is 501 nM (active) and 1.58 µM (active).
The same measure, in the same setting: the figure for `CN1CCN(c2cc(-c3ccccc3C(F)(F)F)ncn2)CC1` is 12.6 µM (active).
With `COc1cccc2c(=O)c(C(=O)NCc3cccs3)c[nH]c12`, the AC50 was 0.631 µM (active).
As for `COc1ccc(COc2ccsc2C(=O)Nc2ccc(Cl)c(Cl)c2)cc1`, the AC50 was 3.16 µM (active).
Regarding `NC(=O)c1nn(-c2ccccc2)c(=O)cc1O`, the “activity, negative = inhibition” value is 1.04% (inactive).
For the compound `CO/N=C(\C)CCN1CCc2nc(-c3ccccc3)c(-c3ccccc3)cc2C1`, the activity, negative = inhibition was 7.31% [at 11.4 µM] (inactive).
In the case of `N[C@@H](Cc1cccc([N+](=O)[O-])c1)C(=O)O`, the activity, negative = inhibition was -10.6% [at 11.4 µM] (inactive).
For `CN(C)CCNC(=O)Cn1nc(-c2ccc(Cl)cc2)ccc1=O`, the “activity, negative = inhibition” value is 18.6% (inactive).
As for `C=CCNc1sc(C(=O)c2ccc(C)cc2)c(N)c1C#N`, the half-maximal activity concentration (AC50) was 1.78 µM (active).
Same read-out and setting: for `CCCn1c(N)c(C(=O)CSc2nc(C)cs2)c(=O)n(C)c1=O` the value was 15.8 µM (active).
The same measure, in the same setting: for `CN(C)c1nc(N)c(C(=O)N=C(N)N)nc1Cl` the value was 1 µM (active).
Regarding `O=C(COc1ccc2ccccc2c1)Nc1ccc(Cc2ccncc2)cc1`, the AC50 was 0.112 µM (active).
The same measure, in the same setting: the figure for `Cc1nc2c3cnn(-c4ccc(C)c(C)c4)c3ncn2n1` is 8.91 µM (active).
As to `CC(=O)c1c(O)cc(=O)n(-c2ccccc2)c1-c1cccc2ccccc12`, the “activity, negative = inhibition” value is 8.95% (inactive).
As for `CC(=O)Oc1cc(C(C)C)c(OCCN(C)C)cc1C`, the AC50 is 3.16 µM (active).
On to `O=C(c1csnn1)N1CCC[C@@]2(CCN(c3ccncc3)C2)C1`, for which the “activity, negative = inhibition” value is -17.8% (inactive).
Turning to `CC(C)CN1CCC2(CC1)CCN(C(=O)c1csnn1)CC2`, the “activity, negative = inhibition” value is -2.25% (inactive).
In the case of `O=C(c1ccccc1)c1nc2ccccc2n(CCCn2c(=O)c(C(=O)c3ccccc3)nc3ccccc32)c1=O`, the “activity, negative = inhibition” value was -29.7% (inactive).
Regarding `CC1(C)CC(=O)c2c(Cc3ccccc3)n[nH]c2C1`, the “activity, negative = inhibition” value is -21.9% (inactive).
Same read-out and setting: for `c1cc(CNCCCN2CCOCC2)ccn1` the value was -3% (inactive).
On to `Cc1cc(C)n(C(=O)c2cc3ccccc3c(=O)o2)n1`, for which the AC50 was 7.08 µM (active).
For `CCCCNC(=O)C1CC(=O)N(CCC(C)C)C1` (stereo not drawn), the “activity, negative = inhibition” value is -12.7% (inactive).
Consider `O=C(NCc1cccc(C(F)(F)F)c1)c1cc(Cl)cc(Cl)c1`, for which the AC50 is 12.6 µM (active).

Broadly, the AC50 is the concentration at which the activity in the assay is half-maximal.
